Reference: PubChem BioAssay (NCATS)
Inconclusive results are not listed. Active and inactive are the calls of the source. Unless noted, the call rests on the fitted dose curve; in most records, active means well fitted curve in the direction sought with a large enough effect; inconclusive means small, poorly fitted or top-dose-only effect, or another doubt; inactive means no such curve, though single readings can be large; an effect the other way counts as inactive or inconclusive.

Columns and labels:
[1] = target: Lysosomal acid glucosylceramidase (Homo sapiens) (UniProt P04062); experiment: Glucocerebrosidase-p2 (AID 348; in the data active means potency below about 10 µM; further: potency means the concentration at half of the fitted maximal effect); conditions: purified GBA, blue fluorogenic substrate, 40 min
Lysosomal acid glucosylceramidase (Homo sapiens), sequence (P04062 whole entry, looked up): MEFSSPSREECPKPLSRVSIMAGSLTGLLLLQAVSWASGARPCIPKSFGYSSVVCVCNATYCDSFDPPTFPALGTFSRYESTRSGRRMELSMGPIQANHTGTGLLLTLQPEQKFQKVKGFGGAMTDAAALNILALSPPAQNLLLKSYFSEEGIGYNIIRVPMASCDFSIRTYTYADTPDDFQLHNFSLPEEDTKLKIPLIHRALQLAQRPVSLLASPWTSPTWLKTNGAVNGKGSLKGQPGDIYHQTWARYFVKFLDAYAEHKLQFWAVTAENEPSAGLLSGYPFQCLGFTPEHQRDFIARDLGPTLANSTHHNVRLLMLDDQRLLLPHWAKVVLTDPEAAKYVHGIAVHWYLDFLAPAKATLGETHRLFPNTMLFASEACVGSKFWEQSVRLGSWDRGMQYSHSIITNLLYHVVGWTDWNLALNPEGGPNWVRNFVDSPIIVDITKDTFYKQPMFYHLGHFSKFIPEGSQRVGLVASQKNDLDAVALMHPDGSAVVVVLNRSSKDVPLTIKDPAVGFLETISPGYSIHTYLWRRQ
Summary of the method: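 Normal human glucocerebrosidase (0.2 nM) with blue fluorogenic substrate (80 uM final) in citrate/phosphate pH 5.9 with 10mM sodium taurocholate, 0.01% tween-20; 40 min RT, NaOH/glycine stop; fluorescence Ex 365/Em 440; AC50 from a titration from 0.6 nM upwards.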

[2] = AP1 Signaling Pathway (AID 357; active means well fitted curve in either direction with a large enough effect, not every such curve was filed as active;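 further: ME-180 reporter cells stimulated with EGF at its EC50 level; on the % scale 0 is the no-effect control and ±100 the full control effect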); conditions: ME-180 AP-1-bla reporter, EGF-induced, beta-lactamase ratio, 5 h; at 7.69 µM (top of the series) unless noted
Summary of the method: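 In this screen, ME-180 cells in Opti-MEM with 0.5% dialyzed FBS received EC50 EGF and compound titrations for 5 h. AP-1 reporter beta-lactamase was detected via CCF4 ratio, giving AC50 for positive and negative modulators.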

[3] = NFAT Signaling Pathway (AID 444; active means well fitted curve in either direction with a large enough effect, not every such curve was filed as active;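 further: carbachol stimulus at about its EC50 of 1 µM final; on the % scale 0 is the no-effect control and ±100 the full control effect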); conditions: Jurkat NFAT-bla M1, carbachol, beta-lactamase ratio, 5 h; at 7.69 µM (top of the series) unless noted
Summary of the method: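 Jurkat cells carrying an NFAT-driven β-lactamase reporter and co-transfected muscarinic M1 receptor were treated with compound plus carbachol (1 uM final, an EC50 level) for 5 h at 37 °C. CCF4 loading followed for 1 h at RT; 460/530 nm ratio gave %activity.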

[4] = Stat Signaling Pathway (AID 446; active means well fitted curve in either direction with a large enough effect, not every such curve was filed as active;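 further: ME-180 cervical cancer cells given 40 pM IL-6 alongside compound; SIE-controlled beta-lactamase reporter measured as 460/530 nm FRET emission ratio; on the % scale 0 is the no-effect control and ±100 the full control effect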); conditions: ME-180 (cervical carcinoma) SIE beta-lactamase reporter, IL-6 stimulated, 5 h; at 7.69 µM (top of the series) unless noted
Summary of the method: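 Normalization used AC90 stimulation (300 pM IL-6) and AC90 inhibition (125 nM pan-JAK inhibitor at 40 pM IL-6). The underlying signal is SIE-driven beta-lactamase in ME-180 cells after 5 h IL-6 exposure with compound.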

[5] = target: Glucocorticoid receptor (Homo sapiens) (UniProt P04150); experiment: GR-GFP Redistribution (AID 450;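 active means compounds whose dose series gives a full or clear partial fitted curve of increased nuclear translocation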; further: potency means the concentration at half of the fitted maximal effect); conditions: U2OS GR-GFP nuclear translocation, laser cytometry, 2 h
Glucocorticoid receptor (Homo sapiens), sequence (P04150 whole entry, looked up, the tested form may be a part): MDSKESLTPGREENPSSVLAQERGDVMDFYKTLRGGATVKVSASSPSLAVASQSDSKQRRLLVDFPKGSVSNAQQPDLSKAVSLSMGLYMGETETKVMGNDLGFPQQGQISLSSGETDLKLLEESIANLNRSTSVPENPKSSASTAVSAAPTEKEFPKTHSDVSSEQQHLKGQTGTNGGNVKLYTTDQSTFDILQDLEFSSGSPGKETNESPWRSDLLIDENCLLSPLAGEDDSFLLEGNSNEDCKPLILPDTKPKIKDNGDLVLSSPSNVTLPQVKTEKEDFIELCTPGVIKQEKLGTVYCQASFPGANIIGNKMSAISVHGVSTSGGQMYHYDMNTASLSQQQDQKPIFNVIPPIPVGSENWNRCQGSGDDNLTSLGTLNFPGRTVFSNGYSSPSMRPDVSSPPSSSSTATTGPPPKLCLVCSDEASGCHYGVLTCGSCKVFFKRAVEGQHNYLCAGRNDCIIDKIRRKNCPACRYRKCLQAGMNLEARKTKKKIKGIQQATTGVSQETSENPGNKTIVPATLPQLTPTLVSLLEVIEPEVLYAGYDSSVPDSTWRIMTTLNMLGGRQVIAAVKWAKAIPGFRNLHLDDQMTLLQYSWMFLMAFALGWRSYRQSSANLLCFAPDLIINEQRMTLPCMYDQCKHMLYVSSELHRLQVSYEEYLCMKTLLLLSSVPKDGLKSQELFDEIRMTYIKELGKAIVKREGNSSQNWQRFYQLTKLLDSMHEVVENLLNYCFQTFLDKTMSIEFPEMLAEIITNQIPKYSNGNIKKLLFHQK

[6] = target: Glucocorticoid receptor (Homo sapiens) (UniProt P04150); experiment: GR-EFC Redistribution (AID 451; calls by dose curve; further: potency means the concentration at half of the fitted maximal effect); conditions: CHO-K1 GR-EFC translocation, beta-gal luminescence, 2 h
Summary of the method: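 CHO-K1 cells stably expressing nuclear-localized β-gal enzyme acceptor and GR fused C-terminally to the enzyme donor fragment; ligand-driven nuclear translocation restores β-gal by complementation. Compounds titrated up to 46 uM final, 2 h at 37 °C; luminescence read.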

[7] = target: Cytochrome P450 3A4 (Homo sapiens) (UniProt P08684); experiment: qHTS Assay for Activators of Cytochrome P450 3A4 (AID 885); further: nearly all actives have a fitted effect of over 65% in size
Cytochrome P450 3A4 (Homo sapiens), sequence (P08684 whole entry, looked up): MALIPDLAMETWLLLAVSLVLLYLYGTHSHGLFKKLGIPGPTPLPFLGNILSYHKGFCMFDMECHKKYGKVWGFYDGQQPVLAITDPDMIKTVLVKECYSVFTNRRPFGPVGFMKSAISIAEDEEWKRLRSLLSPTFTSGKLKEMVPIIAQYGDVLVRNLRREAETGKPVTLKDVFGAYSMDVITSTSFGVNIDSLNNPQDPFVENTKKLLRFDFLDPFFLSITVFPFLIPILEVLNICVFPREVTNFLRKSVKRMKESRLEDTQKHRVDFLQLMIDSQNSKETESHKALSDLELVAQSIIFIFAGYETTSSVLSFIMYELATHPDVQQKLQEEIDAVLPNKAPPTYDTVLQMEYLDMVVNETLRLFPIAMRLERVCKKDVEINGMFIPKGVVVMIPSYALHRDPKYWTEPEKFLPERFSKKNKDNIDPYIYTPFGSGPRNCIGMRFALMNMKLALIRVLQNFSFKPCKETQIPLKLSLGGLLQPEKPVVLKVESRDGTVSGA
Summary of the method: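 Human CYP3A4 dealkylates Luciferin-PPXE to luciferin, which luciferase detection converts to light. Substrate was at its KM (25uM), buffer 200mM KPO4, reaction 60 min at RT.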

[8] = target: Dual specificity protein kinase CLK4 (Homo sapiens) (UniProt Q9HAZ1); experiment: qHTS Assay for Inhibitors of CDC-like Kinase 4 (ADP-Glo Assay) (AID 1771); further: nearly all actives have a fitted effect of over 70% in size; further: potency means the concentration at half of the fitted maximal effect
Dual specificity protein kinase CLK4 (Homo sapiens), sequence (Q9HAZ1 whole entry, looked up): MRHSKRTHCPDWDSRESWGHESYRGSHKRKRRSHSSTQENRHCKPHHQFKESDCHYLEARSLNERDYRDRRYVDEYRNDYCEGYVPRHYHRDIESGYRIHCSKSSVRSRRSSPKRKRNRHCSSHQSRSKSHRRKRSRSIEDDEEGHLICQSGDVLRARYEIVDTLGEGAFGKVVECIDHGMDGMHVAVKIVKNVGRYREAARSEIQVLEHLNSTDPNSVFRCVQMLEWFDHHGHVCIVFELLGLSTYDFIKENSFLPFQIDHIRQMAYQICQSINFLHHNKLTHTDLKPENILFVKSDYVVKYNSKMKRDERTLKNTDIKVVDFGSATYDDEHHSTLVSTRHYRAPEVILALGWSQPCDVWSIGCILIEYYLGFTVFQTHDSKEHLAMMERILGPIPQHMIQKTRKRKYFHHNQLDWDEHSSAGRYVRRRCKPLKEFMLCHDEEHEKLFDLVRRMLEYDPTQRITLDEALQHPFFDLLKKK
Summary of the method: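 25 nM Clk4, 100 uM RS peptide, 1 uM ATP (final); 2 mM MgCl2, 0.5 mM EGTA, 2.5 mM DTT, 0.01% Triton X-100; 1 hr RT. ADP-Glo readout: ATP depletion 45 min, conversion/luciferase 30 min, luminescence.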

[9] = target: Dual specificity protein kinase CLK4 (Homo sapiens) (UniProt Q9HAZ1); experiment: qHTS Assay for Inhibitors of CDC-like Kinase 4 (ADP-FP Assay) (AID 1795);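 further: recombinant human CLK4 phosphorylating RS repeat peptide at 1 µM ATP; on the % scale 0 is the no-effect control and ±100 the full control effect; nearly all actives have a fitted effect of over 60% in size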
Summary of the method: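 Kinase activity was followed as ADP output, converted from fluorescence polarization with a calibration curve. Reactions ran one hour at low ATP (1 uM) with RS peptide substrate.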

[10] = target: Ubiquitin carboxyl-terminal hydrolase 1 (Homo sapiens) (UniProt O94782); experiment: Inhibitors of USP1/UAF1: Pilot qHTS (AID 504865);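 further: rhodamine fluorescence freed from ubiquitin-rhodamine substrate followed over time; top concentration of the series differs between compounds; on the % scale 0 is the no-effect control and ±100 the full control effect; nearly all actives have a fitted effect of over 35% in size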
Ubiquitin carboxyl-terminal hydrolase 1 (Homo sapiens), sequence (O94782 whole entry, looked up): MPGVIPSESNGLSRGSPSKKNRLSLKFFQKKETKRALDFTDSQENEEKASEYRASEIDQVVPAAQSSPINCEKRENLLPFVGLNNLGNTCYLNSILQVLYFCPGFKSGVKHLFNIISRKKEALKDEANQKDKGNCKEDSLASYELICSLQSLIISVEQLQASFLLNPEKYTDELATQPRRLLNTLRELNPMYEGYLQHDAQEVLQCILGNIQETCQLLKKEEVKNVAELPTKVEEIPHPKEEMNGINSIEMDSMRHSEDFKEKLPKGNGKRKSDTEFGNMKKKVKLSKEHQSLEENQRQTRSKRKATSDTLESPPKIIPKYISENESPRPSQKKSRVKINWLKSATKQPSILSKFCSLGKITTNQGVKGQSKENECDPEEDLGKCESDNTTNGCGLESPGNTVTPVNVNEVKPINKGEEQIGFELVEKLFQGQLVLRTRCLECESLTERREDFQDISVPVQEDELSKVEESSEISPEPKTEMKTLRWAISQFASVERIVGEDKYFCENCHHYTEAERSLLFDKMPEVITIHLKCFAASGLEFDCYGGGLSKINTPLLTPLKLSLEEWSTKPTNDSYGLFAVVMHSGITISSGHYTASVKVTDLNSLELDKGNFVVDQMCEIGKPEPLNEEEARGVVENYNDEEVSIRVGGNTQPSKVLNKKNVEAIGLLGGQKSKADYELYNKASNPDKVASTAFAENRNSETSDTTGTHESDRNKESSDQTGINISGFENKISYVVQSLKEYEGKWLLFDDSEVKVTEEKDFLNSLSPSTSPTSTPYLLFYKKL
Summary of the method: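 Enzyme-free wells gave the negative control, while test wells held 1nM USP1/UAF1 preincubated with compound for 15 min at room temperature. Ub-Rho at 150nM final started the reaction, and fluorescence at 480/540 nm was recorded kinetically.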

[11] = Primary qHTS for small molecule stabilizers of the endoplasmic reticulum resident proteome: Secreted ER Calcium Modulated Protein (SERCaMP) assay (AID 1508630); further: on the % scale 0 is the no-effect control and ±100 the full control effect
Summary of the method: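 The SH-SY5Y reporter protocol was run at 3 concentrations up to 38.3 uM (primary) or 11 concentrations (follow-up): 16 h compound, 100 nM thapsigargin for 4 h, then extracellular luciferase luminescence.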

[12] = target: Mitogen-activated protein kinase 10 (Mus musculus) (UniProt Q61831); experiment: JNK3 AlphaScreen Assay (AID 530; active means well fitted curve in either direction with a large enough effect, not every such curve was filed as active)
Summary of the method: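 Biotinylated GST-cJun(1-79) served as substrate for JNK3 in HepG2 lysates stimulated with IL-1beta and TNF-alpha. ATP was 10 uM final, pH 7.6. Ser73 phosphorylation was quantified by AlphaScreen (680 nm excitation).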

[13] = target: 3',5'-cyclic-AMP phosphodiesterase 4B (Homo sapiens) (UniProt Q07343); experiment: qHTS Assay for Inhibitors of PDE-IV (AID 607; active means well fitted activation curve with a large enough effect in the main read-out, with a control signal flat, not every such curve was filed as active; further: % of control where 0% means no effect)
3',5'-cyclic-AMP phosphodiesterase 4B (Homo sapiens), sequence (Q07343 whole entry, looked up): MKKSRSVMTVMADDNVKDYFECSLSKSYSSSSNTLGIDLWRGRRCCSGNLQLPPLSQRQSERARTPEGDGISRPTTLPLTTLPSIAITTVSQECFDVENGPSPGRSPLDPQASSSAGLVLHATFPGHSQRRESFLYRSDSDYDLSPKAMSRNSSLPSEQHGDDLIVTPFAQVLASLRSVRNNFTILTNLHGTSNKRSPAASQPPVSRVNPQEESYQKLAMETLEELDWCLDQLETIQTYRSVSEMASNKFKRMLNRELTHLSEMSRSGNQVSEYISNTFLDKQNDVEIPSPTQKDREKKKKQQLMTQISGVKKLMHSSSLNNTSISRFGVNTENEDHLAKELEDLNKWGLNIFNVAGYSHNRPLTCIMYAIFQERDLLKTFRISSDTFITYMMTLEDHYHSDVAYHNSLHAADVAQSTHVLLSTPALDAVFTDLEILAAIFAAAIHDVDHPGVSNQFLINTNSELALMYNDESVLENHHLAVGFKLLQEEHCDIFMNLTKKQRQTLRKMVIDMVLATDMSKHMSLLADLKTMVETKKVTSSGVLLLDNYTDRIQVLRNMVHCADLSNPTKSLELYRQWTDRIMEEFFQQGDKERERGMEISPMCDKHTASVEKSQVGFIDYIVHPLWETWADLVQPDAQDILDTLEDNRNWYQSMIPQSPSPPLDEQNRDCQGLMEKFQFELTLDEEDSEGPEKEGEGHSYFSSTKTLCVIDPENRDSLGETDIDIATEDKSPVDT
Summary of the method: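 HEK293 ACTOne cells with CNG channel (1000/well), endogenous PDE4; membrane potential dye, compounds up to 22.9 uM final. Fluorescence Ex 535/Em 590; RO 20-1724 (100 uM final) as reference.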

[14] = target: Cytochrome P450 3A4 (Homo sapiens) (UniProt P08684); experiment: qHTS Assay for Inhibitors and Substrates of Cytochrome P450 3A4 (AID 884); further: potency means the concentration at half of the fitted maximal effect; nearly all actives have a fitted effect of over 50% in size
Summary of the method: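 Luminescent readout of luciferin produced by CYP3A4 (20 nM) dealkylation of Luciferin-PPXE, 25 uM (its KM). NADPH-driven reaction ran 60 min at RT after 10 min compound preincubation; data scaled to 57 uM ketoconazole as 100% inhibition.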

[15] = target: Dual specificity protein kinase CLK4 (Homo sapiens) (UniProt Q9HAZ1); experiment: qHTS Assay for Inhibitors of CDC-like Kinase 4 (Kinase-Glo Assay) (AID 1770); further: on the % scale 0 is the no-effect control and ±100 the full control effect; nearly all actives have a fitted effect of over 65% in size
Summary of the method: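 Clk4 25 nM, RS peptide 100 uM, ATP 1 uM, pH 7.5 Tris, 10 mM MgCl2, 2.5 mM DTT; 4.5 h RT; ATP depletion read by Kinase-Glo luminescence.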

[16] = target: Cytochrome P450 1A2 (Homo sapiens) (UniProt P05177); experiment: p450-cyp1a2 (AID 410; calls by dose curve; further: potency means the concentration at half of the fitted maximal effect)
Cytochrome P450 1A2 (Homo sapiens), sequence (P05177 whole entry, looked up): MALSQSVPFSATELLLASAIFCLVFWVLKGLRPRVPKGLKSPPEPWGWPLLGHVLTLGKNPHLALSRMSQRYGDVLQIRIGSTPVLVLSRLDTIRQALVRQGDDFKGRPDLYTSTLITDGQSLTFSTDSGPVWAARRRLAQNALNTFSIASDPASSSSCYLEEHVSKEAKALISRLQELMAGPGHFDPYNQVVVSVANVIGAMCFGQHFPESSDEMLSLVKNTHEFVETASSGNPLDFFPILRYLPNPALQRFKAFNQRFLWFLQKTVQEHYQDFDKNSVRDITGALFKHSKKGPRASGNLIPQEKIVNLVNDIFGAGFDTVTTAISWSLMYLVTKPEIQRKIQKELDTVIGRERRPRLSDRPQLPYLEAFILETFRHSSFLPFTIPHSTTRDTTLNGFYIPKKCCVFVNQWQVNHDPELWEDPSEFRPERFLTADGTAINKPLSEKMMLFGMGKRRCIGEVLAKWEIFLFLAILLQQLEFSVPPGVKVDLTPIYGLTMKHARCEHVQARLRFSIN
Summary of the method: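 20nM CYP1A2, 100uM Luciferin-ME (=Km), 100mM KPO4; cpd 10 min RT; +NADPH regen, 60 min RT; stop/detect 20 min; luminescence. Normalized to furafylline 57 uM = full inhibition.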

[17] = target: Cytochrome P450 2C9 (Homo sapiens) (UniProt P11712); experiment: qHTS Assay for Inhibitors and Substrates of Cytochrome P450 2C9 (AID 883); further: potency means the concentration at half of the fitted maximal effect; nearly all actives have a fitted effect of over 60% in size
Summary of the method: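 Human CYP2C9 (10nM) hydroxylated Luciferin-H (100uM, at its KM) to luciferin in 25mM KPO4. Compound was preincubated 10 min at 37C, then NADPH regeneration started a 60 min reaction at 37C. Luminescence was read after detection reagent, normalized to 57uM sulphaphenazole.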

[18] = target: Cytochrome P450 2D6 (Homo sapiens) (UniProt P10635); experiment: qHTS Assay for Inhibitors and Substrates of Cytochrome P450 2D6 (AID 891); further: potency means the concentration at half of the fitted maximal effect; nearly all actives have a fitted effect of over 60% in size
Summary of the method: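 Luminescent read-out of luciferin formed by 5 nM human CYP2D6 demethylating 30 uM Luciferin-ME EGE (Km level) over 60 min at room temperature after NADPH regeneration addition. Data normalized to full inhibition by 1.43 uM quinidine.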

[19] = target: Cytochrome P450 2C19 (Homo sapiens) (UniProt P33261); experiment: qHTS Assay for Inhibitors and Substrates of Cytochrome P450 2C19 (AID 899); further: potency means the concentration at half of the fitted maximal effect; nearly all actives have a fitted effect of over 60% in size
Cytochrome P450 2C19 (Homo sapiens), sequence (P33261 whole entry, looked up): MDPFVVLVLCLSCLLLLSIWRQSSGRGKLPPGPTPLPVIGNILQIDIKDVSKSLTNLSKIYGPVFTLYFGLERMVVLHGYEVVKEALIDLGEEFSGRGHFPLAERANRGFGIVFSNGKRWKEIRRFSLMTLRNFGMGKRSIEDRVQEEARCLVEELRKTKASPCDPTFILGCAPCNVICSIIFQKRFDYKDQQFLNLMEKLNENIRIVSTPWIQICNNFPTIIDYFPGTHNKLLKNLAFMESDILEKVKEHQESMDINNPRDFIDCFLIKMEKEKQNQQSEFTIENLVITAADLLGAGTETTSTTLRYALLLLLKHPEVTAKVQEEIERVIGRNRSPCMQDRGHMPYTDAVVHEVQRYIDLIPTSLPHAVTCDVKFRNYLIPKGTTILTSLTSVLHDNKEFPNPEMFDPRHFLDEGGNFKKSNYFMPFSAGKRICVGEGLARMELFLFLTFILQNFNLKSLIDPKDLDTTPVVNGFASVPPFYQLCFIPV
Summary of the method: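 Human CYP2C19 (5nM) with Luciferin-H EGE at 10uM (its KM) in 50mM KPO4 was preincubated with compound for 10 min at 37C. NADPH regeneration started a 60 min 37C reaction. Luciferin was read by luminescence, normalized to 57uM ketoconazole.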

Cc1nc2cncnc2n(Cc2ccc(F)cc2)c1=O
inactive: Potency [1] > 11.4 µM | activity change, negative = inhibition [2] -6.19% | activity change, negative = inhibition [3] 9.35% | activity, negative = inhibition [4] -9.93% | Potency [5] > 9.22 µM | Potency [6] > 46 µM | Potency [7] | Potency [8] | Potency [9] | Potency [10] | outcome [11]

COc1ccccc1CNc1ncncc1-c1cccc(NS(C)(=O)=O)c1
active: Potency [14] 0.251 µM
inactive: activity change, negative = inhibition [2] -18.5% | activity change, negative = inhibition [3] 22.3% | activity, negative = inhibition [4] -7.42% | Potency [5] > 46 µM | Potency [6] > 46 µM | Potency [12] | Potency [13] | Potency [7] | Potency [15] | Potency [10] | outcome [11]

COc1ccc2[nH]cc(CCNc3nc(-c4ccc(N(C)C)cc4)nc4ccccc34)c2c1
active: Potency [1] 0.554 µM | Potency [16] 1.26 µM | Potency [17] 0.398 µM | Potency [18] 7.94 µM | Potency [19] 7.94 µM | Potency [8] 28.2 µM
inactive: Potency [5] > 46 µM | Potency [6] > 46 µM | Potency [7] | Potency [9] | Potency [10] | outcome [11]

COc1ccc(CNc2ccnc(-c3c(C)noc3C)n2)c(OC)c1
active: Potency [16] 1.26 µM | Potency [14] 2.51 µM | Potency [19] 1.58 µM
inactive: Potency [1] > 11.4 µM | activity change, negative = inhibition [2] 11.5% | activity change, negative = inhibition [3] 8.32% | activity, negative = inhibition [4] 0.0565% | Potency [5] > 46 µM | Potency [6] > 46 µM | Potency [12] | Potency [7] | Potency [8] | Potency [9] | outcome [11]

CN(C)C(=O)c1ccc(-c2nccc(NCc3cccs3)n2)cc1
inactive: Potency [1] > 11.4 µM | activity change, negative = inhibition [2] -0.866% | activity change, negative = inhibition [3] 3.58% | activity, negative = inhibition [4] -7.66% | Potency [6] > 46 µM | Potency [12] | Potency [13] | Potency [7] | Potency [15] | Potency [10] | outcome [11]
active: Potency [16] 15.8 µM

CS(=O)(=O)Nc1cccc(-c2cncnc2Nc2ccccc2)c1
active: Potency [16] 5.01 µM | Potency [14] 0.501 µM | Potency [8] 22.4 µM
inactive: Potency [1] > 11.4 µM | activity change, negative = inhibition [2] -20.2% | activity change, negative = inhibition [3] 23.9% | activity, negative = inhibition [4] -2.71% | Potency [5] > 46 µM | Potency [6] > 46 µM | Potency [12] | Potency [13] | Potency [7] | Potency [9] | Potency [10] | outcome [11]

Cc1cnc(CNc2cc(-c3cccnc3)ncn2)cn1
active: Potency [16] 15.8 µM | Potency [8] 31.6 µM
inactive: activity change, negative = inhibition [2] -14.2% | activity change, negative = inhibition [3] -1.2% | activity, negative = inhibition [4] -0.57% | Potency [5] > 46 µM | Potency [6] > 46 µM | Potency [12] | Potency [13] | Potency [7] | Potency [9] | Potency [10] | outcome [11]
